RORgamma inh: qHTS for inhibitors of ROR gamma transcriptional activity | Drosophila S2 Gal4-RORgamma UAS-luciferase reporter, 20 h | hit rate 5.4% among 310,000 | Nuclear receptor ROR-gamma (Mus musculus), P51450 | Potency, µM (highest dose often 53.6 µM), inactives show at the highest dose activity change, negative = inhibition, hits mostly inhibitors; also: potency is read from the fitted curve at half-maximal effect; % is scaled to controls: 0 for no effect and ±100 for the full control effect; nearly all actives have a fitted effect of over 60% in size
Target sequence (P51450 whole entry, looked up, the tested form may be a part): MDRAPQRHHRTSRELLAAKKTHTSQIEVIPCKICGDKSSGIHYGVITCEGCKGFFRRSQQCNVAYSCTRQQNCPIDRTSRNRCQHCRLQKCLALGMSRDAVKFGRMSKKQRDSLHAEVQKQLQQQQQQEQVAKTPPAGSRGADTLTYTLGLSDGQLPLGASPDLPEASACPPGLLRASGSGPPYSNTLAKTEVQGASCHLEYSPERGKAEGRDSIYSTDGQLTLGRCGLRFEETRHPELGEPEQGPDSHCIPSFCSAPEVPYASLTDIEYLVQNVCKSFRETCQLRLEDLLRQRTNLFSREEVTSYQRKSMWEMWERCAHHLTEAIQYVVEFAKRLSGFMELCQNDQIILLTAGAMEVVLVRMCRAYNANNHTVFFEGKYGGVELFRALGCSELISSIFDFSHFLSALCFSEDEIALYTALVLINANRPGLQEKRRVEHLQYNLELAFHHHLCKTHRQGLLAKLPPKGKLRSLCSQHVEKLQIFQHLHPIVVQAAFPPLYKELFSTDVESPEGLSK
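Luciferase reporter read in Schneider cells carrying Gal4-RORγ (mouse) and UAS-Photinus luciferase; cells given compound 1 h before 700 uM copper sulfate induction, then incubated 20 h at ambient temperature.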
Giardia kill: Small Molecules that selectively kill Giardia lamblia: qHTS | hit rate 0.15% among 340,000 | activity change, % at 7.66 µM, hits read low | AID 540267, 2011 | Giardia lamblia trophozoite viability; in the data active = activity change below about -80%; inconclusive = between about -30% and that limit;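 also: parasites exposed to compound for two days anaerobically before the ATP read; % is scaled to controls: 0 for no effect and ±100 for the full control effect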
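Trophozoite viability was measured as ATP-dependent luminescence, read 15-30 min after reagent addition. Before that, parasites at 100 cells/well were exposed to compounds for 48 h, anaerobically, at 37 deg C.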
BRCA1 expr act: qHTS Assay to Identify Small Molecule Activators of BRCA1 Expression; MCF7-BRCA1-FFLuc reporter, luminescence, 48 h; response scale: scaled: vehicle 0%, 10 µM genistein 100%; Potency, µM (series often up to 46.1 µM), inactives show at the highest dose activation, hits mostly activators; hit rate 1.1% among 380,000; also: potency is read from the fitted curve at half-maximal effect; nearly all actives have a fitted effect of over 80% in size
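48 h compound treatment of MCF7-BRCA1-FFLuc cells (phenol-red free MEM, 37 °C), then 15 min with luciferase substrate and luminescence imaging.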
ELG1 DNA repair: qHTS screen for small molecules that inhibit ELG1-dependent DNA repair in human embryonic kidney (HEK293T) cells expressing luciferase-tagged ELG1. HEK293T ELG1-luciferase reporter, luminescence, 16 h; DNA damage induced by 5-fluorouridine. Potency, µM (top dose mostly 46.1 µM), for inactives: at the top dose activity change, negative = inhibition, usual class: inhibitors. hit rate 2.3% among 330,000. AID 504467, 2011; also: potency is read from the fitted curve at half-maximal effect; % is scaled to controls: 0 for no effect and ±100 for the full control effect; nearly all actives have a fitted effect of over 55% in size
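Luminescence from the luciferase reporter, measured 30 min after ONE-Glo reagent at room temperature, was the read-out. Beforehand, 2,000 cells per well were exposed for 16 hr at 37 °C to 5-fluorouridine together with compound or vehicle.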
p53 reactivation: qHTS assay for re-activators of p53 using a Luc reporter; Potency, µM (doses to about 92.2 µM), for inactives: top-dose activity change, positive = activation, usual class: activators; H1299 p53-A138V BP100-luciferase reporter, luminescence, 24 h; AID 504706, 2011; hit rate 0.063% among 320,000; also: potency is read from the fitted curve at half-maximal effect; % of control where 0% means no effect; nearly all actives have a fitted effect of over 45% in size
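H1299 (p53-null), stable ts p53-A138V + BP100-Luc; 1000 cells/well, Opti-MEM/10% FBS; cpd 4 pt, 1:5; 24 h, 37 deg C, 5% CO2; detection reagent 10 min RT; luminescence.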
VP16 counter: VP16 counterscreen qHTS for inhibitors of ROR gamma transcriptional activity; Potency, µM (top dose mostly 53.6 µM), without a hit: at the highest dose activity, negative = inhibition, most hits filed as inhibitors; Drosophila S2 Gal4-VP16 UAS-luciferase, luminescence, 20 h; hit rate 3.5% among 310,000;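 also: Gal4-VP16 expression switched on by copper sulfate through the metallothionein promoter; potency is read from the fitted curve at half-maximal effect; % is scaled to controls: 0 for no effect and ±100 for the full control effect; nearly all actives have a fitted effect of over 50% in size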
* marks the source's active call; other numbers are inactive results; ? = inconclusive; / = not tested or not shown; [ ] = another dose, or the depositor's remark. Only some compounds are listed: those with a hit (about 7.6% of all), similar ones and a draw of the others. Unless noted, calls follow the shape of the dose curve; as a rule, active = well fitted curve in the direction sought with a large enough effect; inconclusive = small, poorly fitted or top-dose-only effect, or another doubt; inactive = no such curve, though single readings can be large; an effect the other way counts as inactive or inconclusive.

SMILES | RORgamma inh | Giardia kill | BRCA1 expr act | ELG1 DNA repair | p53 reactivation | VP16 counter
COc1ccccc1NC(=O)N1CCN(c2cc(-c3ccccc3)nc3ncnn23)CC1 | 11.4% | 7.7 | -66.4% | 13µM* | -15.9% | -22.0%
O=C(N/N=C/c1cccs1)c1cc(-c2ccc3ccccc3c2)n[nH]1 | 3.16µM* | -23.5 | -8.7% | -20.5% | -4.8% | 5.01µM*
O=C(Nc1cccc(Cl)c1)c1ccc(F)c(S(=O)(=O)N2CCN(c3ccccn3)CC2)c1 | ? | 21.5 | -61.8% | 13µM* | 15.3% | -2.9%
CN(C)S(=O)(=O)c1cc(NC(=O)CNCCN2CCOCC2)ccc1Cl | -4.5% | -4.5 | -3.2% | 3.8% | -1.1% | 2.6%
Cc1ccc(C)n1NC(=O)c1cccs1 | -0.2% | -9.4 | -11.3% | 1.1% | 29.7% | 6.0%
O=C(NC(=S)N1CCCC(C(F)(F)F)C1)c1ccc(F)cc1 (configuration not stated) | 0.562µM* | -14.2 | -18.1% | 1.8% | 11.1% | 0.708µM*
O=C(O)CCS(=O)(=O)c1nc(-c2cccs2)cc(C(F)(F)F)n1 | ? | -26.7 | -0.2% | 0.0% | 17.3% | ?
COCC(=O)N1CCC2(CC1)CN(C(=O)Nc1cccc(F)c1)C2 | -24.0% | / | / | / | / | -22.0%
Cn1cc(C(=O)N2CCCCC2)c(=O)c2cc(S(=O)(=O)N3CCCC3)ccc21 | -27.4% | 28.4 | 7.6% | ? | 5.8% | -0.7%
CCOC(=O)N1CCC(NC(=O)C2CCN(C(=O)c3cc4sccc4n3CC)CC2)CC1 | ? | 2.8 | -7.7% | 23.1µM* | -4.9% | ?
C/C(=N\NC(=O)c1ccccc1)c1ccccc1Br | 3.55µM* | -2.3 | 11.2µM* | ? | ? | 6.31µM*
CC1CC1C(=O)Nc1ccc(S(=O)(=O)N2CCCCC2)cc1 (configuration not stated) | / | 5.8 | -30.1% | -19.3% | -11.0% | /
COC(=O)c1cnn(-c2ccccc2)c1/C=N/NC(=S)Nc1ccccc1 | 0.891µM* | 20.3 | -28.4% | 20.6µM* | 1.4% | 3.55µM*
O=C(NC(NC(=S)Nc1ccc(F)c([N+](=O)[O-])c1)C(Cl)(Cl)Cl)C(c1ccccc1)c1ccccc1 (configuration not stated) | 3.98µM* | / | / | / | / | 5.01µM*
CCOc1ccc(CN2CCNC(=O)C2CC(=O)NCc2ccccn2)cc1 (configuration not stated) | 11.2µM* | -10.0 | -10.9% | 13.7% | 1.0% | -7.1%
COc1cccc(NC(=O)Nc2cccc(C)n2)c1 | 9.2% | -4.6 | 12.6µM* | ? | 9.3% | -11.1%
CCOC(=O)c1ccc(-c2ccc(C3Nc4ccccc4C(=O)N3O)o2)cc1 (configuration not stated) | 11.2µM* | -4.7 | 11.2% | ? | 22.9% | ?
Cc1cc(C)cc(NC(=S)NCc2ccncc2)c1 | ? | -5.8 | -18.0% | 11.8% | -6.2% | -8.4%
Cn1c(CSc2ncccn2)nnc1SCC(=O)N1CCCCCC1 | 0.9% | 58.7 | 38.5% | 17.3% | -1.0% | 2.0%
CCCOc1cccc(C(=O)NC(=S)Nc2ccc(N3CCN(C)CC3)cc2)c1 | -16.4% | -16.7 | 1.1% | 5.7% | -2.3% | -8.1%[10 µM]
COC(=O)C1=C(C)NC(=S)NC1c1ccc(-c2cccc(Cl)c2)o1 (configuration not stated) | 14.1µM* | 8.2 | -11.3% | ? | 11.4% | ?
COc1ccc(C(=O)N2c3ccccc3C=CC2C#N)cc1 (configuration not stated) | 23.4% | -13.1 | -28.2% | -28.0% | 6.6% | 1.2%
CCCCNc1c(-c2ccc(SC(C)CC)c(OC)c2)nc2ccc(C)cn12 (configuration not stated) | / | 12.1 | -74.1% | 5.3% | 1.8% | /
Cc1ccc(-c2c(C(=O)N/N=C/c3ccc(OC(C)C)cc3)nnn2-c2nonc2N)cc1 | -98.3% | 35.7 | 6.4% | 15.0% | -1.4% | ?
CCOc1ccc(N(CC(=O)Nc2cc(C)cc(C)c2)S(C)(=O)=O)cc1 | 12.5% | -2.1 | 12.6µM* | 7.6% | ? | 5.4%
SMILES | RORgamma inh | Giardia kill | BRCA1 expr act | ELG1 DNA repair | p53 reactivation | VP16 counter
CCOc1ccc(NC(=O)C2CCCN(S(=O)(=O)c3cccc4nsnc34)C2)cc1 (configuration not stated) | 44.1% | 20.0 | -0.2% | 23.1µM* | 4.1% | -11.3%
C=C1C=C(C)n2ncc(C(=O)Nc3ccc(F)cc3F)c2N1 | / | / | -11.4% | / | / | /
Cc1onc(-c2c(F)cccc2Cl)c1C(=O)N[C@@H]1C(=O)N2[C@H]1SC(C)(C)[C@H]2C(=O)O | 1.2%[10 µM] | / | / | / | / | -0.2%
CCc1ccc(CN(C)Cc2nc(Cc3ccc(OC)c(OC)c3)no2)nc1 | 10µM* | -2.3 | -10.7% | -7.4% | -3.3% | -5.2%
CCOC(=O)c1sc(NC(=O)c2ccncc2)c(C#N)c1C | ? | -1.1 | -91.1% | 20.6µM* | 13.7% | ?
COc1ccc(OC)c(NC(=O)C23CC4CC(C2)CC(n2cnc(Br)n2)(C4)C3)c1 | -5.1% | -12.4 | -13.8% | -17.5% | 5.8% | 1.8%
CCc1ccc(C(=O)Cc2cc3cccc(OC)c3oc2=O)cc1 | -0.2% | -13.3 | 11.2µM* | 0.0% | 13.2% | 7.8%
CCCNc1nc(Nc2ccc([N+](=O)[O-])cc2)nc(N2CCOCC2)n1 | / | / | -16.2% | / | / | /
CCOc1ccccc1CNC(=O)C1CCN(C(=O)c2sccc2-n2cccc2)CC1 | 19.7% | -17.4 | 2.6% | 13µM* | -14.0% | -10.7%
Cc1ccccc1NC(=S)NC(C)CCc1ccccc1 (configuration not stated) | 4.47µM* | 24.1 | 11.1% | -15.5% | -2.2% | 3.55µM*
CCC1(CC)Nc2ccccc2C(=O)N1c1ccc(OC)cc1 | -33.6% | -15.4 | ? | ? | 8.6% | -23.4%
CCC1=NN(C(=O)Cc2ccc([N+](=O)[O-])cc2)C(O)(c2ccncc2)C1 (configuration not stated) | 17.8µM* | -4.7 | -13.2% | 3.1% | -2.6% | 3.2%
CC(=O)N1CCN(c2ccc(Oc3ccc([N+](=O)[O-])c(C(F)(F)F)c3)cc2)CC1 | ? | -12.5 | -31.1% | -13.6% | -6.0% | 7.08µM*
CCN(c1ccccc1)S(=O)(=O)c1ccc(Cl)c(NC(=O)CSc2nncn2C)c1 | 25.0% | 5.1 | 9.6% | -10.8% | 1.1% | -5.2%
O=C(c1ccco1)N1CCCC(Nc2ccc3c(c2)OCCO3)C1 (configuration not stated) | -1.6% | 1.4 | 8.91µM* | ? | ? | -2.4%
CC(O)CNc1nc2ccccc2n1CC(=O)NCCc1ccc(Cl)cc1 (configuration not stated) | 6.8% | -9.5 | -15.3% | -7.2% | -3.8% | 12.2%
Cc1ccc(NC(=O)Nc2ccc(F)cc2)cc1Cl | 37.1% | 2.0 | 2.82µM* | ? | 13.2% | -2.0%
